# Measured values as given in PubChem BioAssay (Tox21).
# Inconclusive results are not listed. A call without a number means that no potency is given here. Calls of active or inactive are those of the source. Unless noted, calls come from the whole dose curve; as a rule, active = well fitted curve in the direction sought with a large enough effect in the repeat runs; inconclusive = weak or mixed curves; inactive = no such curve, though single readings can be large; an effect the other way counts as inactive or inconclusive.
# What was measured:
# [1] = biological target: Peroxisome proliferator-activated receptor delta (Homo sapiens) (UniProt Q03181); assay: qHTS assay to identify small molecule agonists of the peroxisome proliferator-activated receptor delta (PPARd) signaling pathway (AID 743212; calls by dose curve)
# Peroxisome proliferator-activated receptor delta (Homo sapiens), sequence (Q03181 whole entry, looked up): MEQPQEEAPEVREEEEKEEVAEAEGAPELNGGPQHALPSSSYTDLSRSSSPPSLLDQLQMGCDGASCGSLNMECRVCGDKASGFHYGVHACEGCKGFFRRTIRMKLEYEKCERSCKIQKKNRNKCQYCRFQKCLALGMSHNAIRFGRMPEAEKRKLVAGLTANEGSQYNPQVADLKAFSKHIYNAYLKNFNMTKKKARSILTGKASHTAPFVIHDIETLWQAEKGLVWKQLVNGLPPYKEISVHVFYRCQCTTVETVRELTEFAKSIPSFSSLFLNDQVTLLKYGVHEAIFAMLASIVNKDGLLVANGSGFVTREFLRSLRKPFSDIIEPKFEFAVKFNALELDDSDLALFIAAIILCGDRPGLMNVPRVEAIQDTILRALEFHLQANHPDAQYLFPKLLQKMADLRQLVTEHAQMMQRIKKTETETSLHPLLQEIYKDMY
# How it was run: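 Beta-lactamase reporter readout: a ratiometric FRET signal from the LiveBLAzer substrate after 2 h at room temperature. Compound exposure at 37 °C in PPARδ-bla HEK293H cells driven by an upstream activator sequence.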
# [2] = qHTS assay to identify small molecule antagonists of the peroxisome proliferator-activated receptor delta (PPARd) signaling pathway - cell viability counter screen (AID 743213); note: nearly all actives have a fitted effect of over 50% in size; note: potency is the fitted concentration of half-maximal effect
# How it was run: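 HEK293H PPARd UAS-bla cells, 5 h pre-incubation, compound + L165041 300 nM final, 17 h 37 C; B/G FRET substrate 2 h RT; then CellTiter-Glo 30 min RT, luminescence.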
# [3] = biological target: Peroxisome proliferator-activated receptor delta (Homo sapiens) (UniProt Q03181); assay: qHTS assay to identify small molecule antagonists of the peroxisome proliferator-activated receptor delta (PPARd) signaling pathway (AID 743215; active = well fitted inhibition curve with a large enough effect in the signal ratio in the repeat runs, not every such curve was filed as active; the % refers to the signal ratio;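 note: cells stimulated with agonist L165041 at 300 nM final during compound exposure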; note: potency is the fitted concentration of half-maximal effect)
# How it was run: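 HEK293H GeneBLAzer PPARd UAS-bla reporter cells; cpd + L165041 300 nM final, 17 h 37 C; LiveBLAzer B/G FRET substrate 2 h RT; fluorescence intensity read-out. Antagonist mode.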
# [4] = biological target: Bile acid receptor (Homo sapiens) (UniProt Q96RI1); assay: qHTS assay to identify small molecule antagonists of the farnesoid-X-receptor (FXR) signaling pathway (AID 743217; active = well fitted inhibition curve with a large enough effect in the signal ratio in the repeat runs, not every such curve was filed as active; the % refers to the signal ratio; note: potency is the fitted concentration of half-maximal effect)
# Bile acid receptor (Homo sapiens), sequence (Q96RI1 whole entry, looked up): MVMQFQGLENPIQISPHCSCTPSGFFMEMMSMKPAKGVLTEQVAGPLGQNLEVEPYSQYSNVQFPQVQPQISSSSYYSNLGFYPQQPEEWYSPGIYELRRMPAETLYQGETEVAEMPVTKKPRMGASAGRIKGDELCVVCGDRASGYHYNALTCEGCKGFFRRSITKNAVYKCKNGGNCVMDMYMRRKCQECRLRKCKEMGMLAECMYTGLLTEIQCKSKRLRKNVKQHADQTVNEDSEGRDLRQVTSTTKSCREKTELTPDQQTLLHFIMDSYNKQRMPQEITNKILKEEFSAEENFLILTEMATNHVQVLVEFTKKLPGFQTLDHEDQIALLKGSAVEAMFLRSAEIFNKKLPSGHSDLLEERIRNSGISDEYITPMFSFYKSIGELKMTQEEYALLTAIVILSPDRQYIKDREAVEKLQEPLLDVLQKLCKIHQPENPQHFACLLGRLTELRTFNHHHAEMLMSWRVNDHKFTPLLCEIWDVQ
# How it was run: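 Read-out: beta-lactamase FRET fluorescence (LiveBLAzer B/G substrate, 2 h, room temperature) in GeneBLAzer FXR-UAS-bla HEK 293T cells. Compounds were co-dosed with 50 uM chenodeoxycholic acid (final) and incubated 16 h at 37 °C.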
# [5] = biological target: Bile acid receptor (Homo sapiens) (UniProt Q96RI1); assay: qHTS assay to identify small molecule agonists of the farnesoid-X-receptor (FXR) signaling pathway (AID 743220; active = well fitted activation curve with a large enough effect in the signal ratio in the repeat runs, not every such curve was filed as active; the % refers to the signal ratio; note: potency is the fitted concentration of half-maximal effect)
# How it was run: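 FXR-UAS-bla HEK 293T cells carrying a UAS-driven beta-lactamase reporter were plated for 5 h at 37C/5% CO2, then exposed to DMSO-dissolved Tox21 10K compounds for 16 h at 37C. A LiveBLAzer B/G FRET substrate was loaded for 2 h at room temperature before fluorescence reading.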
# [6] = qHTS assay to identify small molecule antagonists of the farnesoid-X-receptor (FXR) signaling pathway - cell viability counter screen (AID 743221; active = well fitted cell-killing curve with a large enough effect in the repeat runs, not every such curve was filed as active; note: nearly all actives have a fitted effect of over 50% in size; note: potency is the fitted concentration of half-maximal effect)
# How it was run: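 FXR-UAS-bla HEK 293T cells were treated with test compounds plus chenodeoxycholic acid (50 uM final) for 16 h at 37 C. Cell viability in the same wells was then read as CellTiter-Glo luminescence after 30 min at room temperature.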
# [7] = biological target: Vitamin D3 receptor (Homo sapiens) (UniProt P11473); assay: qHTS assay to identify small molecule agonists of the vitamin D receptor (VDR) signaling pathway (AID 743222; calls by dose curve)
# Vitamin D3 receptor (Homo sapiens), sequence (P11473 whole entry, looked up): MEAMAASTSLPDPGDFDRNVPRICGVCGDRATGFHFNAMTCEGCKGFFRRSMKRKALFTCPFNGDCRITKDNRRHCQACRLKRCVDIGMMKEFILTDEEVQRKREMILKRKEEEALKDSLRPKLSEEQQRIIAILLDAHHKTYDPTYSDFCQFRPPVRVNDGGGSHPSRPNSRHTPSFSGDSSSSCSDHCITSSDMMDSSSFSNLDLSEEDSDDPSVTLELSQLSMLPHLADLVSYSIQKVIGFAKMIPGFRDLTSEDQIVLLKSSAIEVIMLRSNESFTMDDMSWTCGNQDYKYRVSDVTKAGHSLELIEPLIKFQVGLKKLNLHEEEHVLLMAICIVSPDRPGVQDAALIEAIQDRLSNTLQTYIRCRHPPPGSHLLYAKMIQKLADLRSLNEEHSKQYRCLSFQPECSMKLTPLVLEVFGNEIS
# How it was run: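 Beta-lactamase reporter readout (LiveBLAzer B/G FRET, 2 h RT) in VDR-bla cells after 16 h compound treatment at 37C, 5% CO2; cells pre-incubated 4 h before pin transfer of DMSO solutions.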
# [8] = biological target: Vitamin D3 receptor (Homo sapiens) (UniProt P11473); assay: qHTS assay to identify small molecule antagonists of the vitamin D receptor (VDR) signaling pathway (AID 743223; active = well fitted inhibition curve with a large enough effect in the signal ratio in the repeat runs, not every such curve was filed as active; the % refers to the signal ratio; note: potency is the fitted concentration of half-maximal effect)
# How it was run: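 VDR-bla cells were plated, incubated 4 h at 37C, then given compound and 1alpha,25-dihydroxyvitamin D3 (3 nM final). After 16 h at 37C, LiveBLAzer B/G FRET substrate was added for 2 h at room temperature and fluorescence read.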
# [9] = qHTS assay to identify small molecule agonists of the farnesoid-X-receptor (FXR) signaling pathway - cell viability counter screen (AID 743218); note: nearly all actives have a fitted effect of over 45% in size; note: potency is the fitted concentration of half-maximal effect
# How it was run: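 Luminescence from CellTiter-Glo, read after 30 min at RT, reports viability of GeneBLAzer FXR-UAS-bla HEK 293T cells treated 16 h with compounds in the wells used for the beta-lactamase reporter.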
# [10] = qHTS assay to identify small molecule agonists of the peroxisome proliferator-activated receptor delta (PPARd) signaling pathway - cell viability counter screen (AID 743211); note: nearly all actives have a fitted effect of over 55% in size; note: potency is the fitted concentration of half-maximal effect
# How it was run: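 PPARd-bla HEK293H cells (UAS-beta-lactamase reporter) were treated with compounds for 17 h at 37 C. Viability was then read in the same wells by CellTiter-Glo luminescence after 30 min at room temperature.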
smiles,measurement,setting,value
CC1CCCCN1CCCOC(=O)c1ccc(OC2CCCCC2)cc1 (stereo not drawn),outcome,[1],inactive
same,Potency,[2],inactive
same,Potency,[3],inactive
same,Potency,[4],inactive
same,Potency,[5],inactive
same,Potency,[6],inactive
same,Potency,[7],inactive
same,Potency,[8],inactive
CC(O)C#CC(C)O (stereo not drawn),outcome,[1],inactive
same,Potency,[2],inactive
same,Potency,[9],inactive
same,Potency,[6],inactive
COc1cccc(CCc2ccccc2OCC(CN(C)C)OC(=O)CCC(=O)O)c1 (stereo not drawn),outcome,[1],inactive
same,Potency,[3],inactive
same,Potency,[4],inactive
same,Potency,[9],inactive
same,Potency,[5],inactive
same,Potency,[7],inactive
same,Potency,[8],inactive
Clc1ccc(C(Cn2ccnc2)OCc2c(Cl)cccc2Cl)c(Cl)c1 (stereo not drawn),Potency,[10],26.6 µM (active)
same,Potency,[4],21.1 µM (active)
same,Potency,[9],21.1 µM (active)
same,Potency,[5],10.6 µM (active)
same,Potency,[6],26.6 µM (active)
O=C1OC(OC(=O)c2cccnc2Nc2cccc(C(F)(F)F)c2)c2ccccc21 (stereo not drawn),Potency,[10],inactive
same,Potency,[2],inactive
same,Potency,[9],inactive
same,Potency,[6],inactive
CCCN(CCc1cccs1)[C@H]1CCc2c(O)cccc2C1,outcome,[1],inactive
same,Potency,[2],inactive
same,Potency,[3],inactive
same,Potency,[6],inactive
CSc1c(Cl)c(Cl)c(Cl)c(Cl)c1Cl,Potency,[10],54.6 µM (active)
same,Potency,[2],inactive
same,Potency,[5],inactive
same,Potency,[6],inactive
same,Potency,[8],inactive
C/C=C/C=N/NC(=O)c1ccncc1,outcome,[1],inactive
same,Potency,[2],inactive
same,Potency,[9],inactive
same,Potency,[6],inactive
same,Potency,[8],inactive
CC(COC(=O)c1ccccc1)OC(=O)c1ccccc1 (stereo not drawn),Potency,[10],inactive
same,Potency,[2],inactive
same,Potency,[6],inactive
same,Potency,[8],inactive
NC(=O)c1nc(-c2cccc(-c3cc(F)ccc3OCC(F)(F)C(F)(F)F)c2)n[nH]1,Potency,[10],49 µM (active)
same,Potency,[3],54.9 µM (active)
same,Potency,[5],inactive
CCN(CC)CCOC(=O)C1(C2CCCCC2)CCCCC1,outcome,[1],inactive
same,Potency,[2],inactive
same,Potency,[9],inactive
same,Potency,[6],inactive
same,Potency,[8],inactive
COc1cc(C(C)C)c2c(c1)S(=O)(=O)N(COc1cc(=O)n3cccc(OCCN4CCCCC4)c3n1)C2=O,Potency,[10],inactive
same,Potency,[4],inactive
same,Potency,[9],inactive
same,Potency,[6],inactive
Cc1occc1SSc1ccoc1C,outcome,[1],inactive
same,Potency,[2],inactive
same,Potency,[4],inactive
same,Potency,[9],inactive
same,Potency,[6],inactive
same,Potency,[8],inactive
CN(Cc1cc(Br)cc(Br)c1N)C1CCCCC1,outcome,[1],inactive
same,Potency,[2],inactive
same,Potency,[3],inactive
same,Potency,[5],inactive
same,Potency,[6],inactive
S=C(SSSSSSC(=S)N1CCCCC1)N1CCCCC1,Potency,[10],0.108 µM (active)
same,Potency,[2],0.382 µM (active)
same,Potency,[5],inactive
same,Potency,[8],inactive
Cc1c(C)n(Cc2ccccc2)c2ccc(C(=O)OCCN(C)C)cc12,Potency,[10],26.6 µM (active)
same,Potency,[4],inactive
same,Potency,[5],inactive
same,Potency,[6],inactive
same,Potency,[8],inactive
CNC(=S)NN,Potency,[10],12.3 µM (active)
same,Potency,[2],11 µM (active)
same,Potency,[9],inactive
same,Potency,[8],17.4 µM (active)
CC1=C(/C=C/C(C)=C/C=C/C(C)=C\C=O)C(C)(C)CCC1,Potency,[10],41.3 µM (active)
same,Potency,[9],46.4 µM (active)
COc1ccccc1OCCNCC(O)COc1cccc2[nH]c3ccccc3c12 (stereo not drawn),Potency,[10],23.7 µM (active)
same,Potency,[9],26.6 µM (active)
same,Potency,[5],inactive
same,Potency,[7],inactive
CC(C)c1ccc(O)c(C(C)C)c1,outcome,[1],inactive
same,Potency,[3],inactive
same,Potency,[9],inactive
CC(C)N=C(N)/N=C(\N)Nc1ccc(Cl)cc1,outcome,[1],inactive
same,Potency,[2],11.9 µM (active)
same,Potency,[4],inactive
same,Potency,[5],inactive
NCCCC(O)(P(=O)(O)O)P(=O)(O)O,Potency,[10],inactive
same,Potency,[2],inactive
same,Potency,[9],inactive
same,Potency,[6],inactive
same,Potency,[7],inactive
same,Potency,[8],inactive
COC(=O)NCCC[Si](OC)(OC)OC,Potency,[10],inactive
same,Potency,[9],inactive
same,Potency,[6],inactive
same,Potency,[8],inactive
CCCCNc1c(C(=O)OCC)c(C)nc2c1cnn2CC,outcome,[1],inactive
same,Potency,[2],inactive
same,Potency,[3],inactive
same,Potency,[9],inactive
same,Potency,[6],inactive
CN(C)CCCN1c2ccccc2Sc2ccc(C(F)(F)F)cc21,Potency,[10],29.8 µM (active)
same,Potency,[9],11.9 µM (active)
same,Potency,[5],inactive
same,Potency,[7],inactive
O=C1Nc2ccc(Cl)cc2[C@@](C#CC2CC2)(C(F)(F)F)O1,outcome,[1],inactive
same,Potency,[2],inactive
same,Potency,[3],inactive
same,Potency,[9],inactive
same,Potency,[8],inactive
Oc1ccc(-c2ccc(O)cc2)cc1,Potency,[10],inactive
same,Potency,[2],inactive
same,Potency,[6],inactive
same,Potency,[8],inactive
